For 8 molecules, growth results are on record in PubChem BioAssay (NCI).

The panel holds about 83,000 compounds, 20% with a hit somewhere; the sample as a whole holds those more often.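 Testing used 96-well plates and a 48-hour single-concentration exposure. Example: -40 means 40% of the starting cells died.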 A number with no mark means an inactive call. The source made the active and inactive calls. Rule for the calls: active = growth percent below 10; inactive = the rest.

Experiment in all cases: NCI-60 one-dose screen, 48 h (100 = growth as untreated, 0 = no growth, -100 = all killed)
Holding throughout (settings): 10 µM unless noted

In assay [1] the test system is HCT-15 colon.
Assay [2] relates to HT29 colon.
In assay [3] the test system is SNB-75 CNS.
The test system of assay [4] is SNB-19 CNS.
For assay [5], the system named is U251 CNS.
Assay [6] concerns SK-MEL-5 melanoma.
For assay [7], the system named is UACC-62 melanoma.
Assay [8] relates to LOX IMVI melanoma.
Assay [9] has as its system SK-MEL-28 melanoma.
The test system of assay [10] is SK-MEL-2 melanoma.
Assay [11] relates to EKVX NSCLC.
Assay [12] relates to SN12C renal.
In assay [13] the test system is UO-31 renal.
Assay [14] relates to TK-10 renal.
Assay [15] has as its system ACHN renal.
Assay [16] concerns CAKI-1 renal.
The subject of assay [17] is A498 renal.
Assay [18] has as its system CCRF-CEM leukemia.
Assay [19] concerns MOLT-4 leukemia.
Assay [20] concerns PC-3 prostate.

`CS(=O)(=O)c1ncc(-c2ccccc2)cn1`: the growth is 89.1% in assay [1]; 105% in assay [2]; 110% in assay [3]; 98.1% in assay [4]; 99.3% in [5]; 93% in assay [6]. For the same molecule, the growth was 89% in assay [7]; 84.6% in assay [8]; 98% in assay [9]; 97.6% in [10]; 97.1% in assay [11]; 96.4% in assay [12]. The growth in [13] is 85.1%; in [14], 97.3%; in [15], 97.3%; in assay [16], 107%; in assay [17], 86.5%; in assay [18], 86.6%. Also, in assay [19], the growth is 97.2%.
Consider `CC(Nc1c(C#N)cnc2ccc(-c3cnc(N)nc3)cc12)c1ccccc1` (stereo unspecified), for which the growth in [1] was 9.92% (active); in assay [2], 17.4%; in [3], 18.9%; in [4] it was 20.4%; in assay [5] it was 21%; in [6], -67.3% (active). In addition, the growth in [7] is 3.27% (active); in [8], 4.6% (active); in [9], 17.9%; in assay [10] it was 2.77% (active); in [11], 0.82% (active); in assay [12], 14.7%. Moreover, the growth is 7.41% (active) in assay [13]; -20.7% (active) in [14]; 14.6% in assay [15]; 1.74% (active) in assay [16]; -38.6% (active) in assay [17]; 19.1% in assay [18]. Also, in assay [19], the growth is 2.96% (active).
Regarding `COc1ccc(C(=O)c2c(N)c(C#N)cn2-c2ccccc2OC)cc1`, the growth in assay [1] is 26%; in assay [2], 6.81% (active); in assay [3], 29.3%; in assay [4], 29.8%; in assay [5], 34.2%; in assay [6], 6.34% (active). Also, the growth was 23.3% in assay [7]; 23.8% in assay [8]; 59.2% in assay [9]; 45.3% in assay [10]; 48.2% in [11]; 47.9% in assay [13]. The growth in assay [14] is 83.2%; in assay [15], 46.7%; in assay [17], 7.39% (active); in assay [18], 19.9%; in [19], 30.5%.
For the molecule `CCOC(=O)c1c(Nc2ccccc2)nn2c(-c3ccccc3)ccnc12`, the growth was 63.3% in assay [1]; 84.4% in [2]; 67.1% in assay [3]; 98.3% in [4]; 90.8% in [5]; 78.5% in assay [6]. Further, the growth in assay [7] was 87.7%; in assay [8], 83%; in assay [11], 95.4%; in assay [12], 90.5%; in [13], 85.5%; in [14], 111%. Further, the growth was 90.7% in assay [15], 88.7% in assay [16], 9.59% (active) in [18] and 87.1% in assay [19].
Regarding `O=c1[nH]c(Sc2sc3ccc(Cl)cc3c2CBr)nc(=S)[nH]1`, the growth in assay [1] is 21.2%; in [2], 91.4%; in [3], 54%; in [4], 60.7%; in [20], 26.4%; in [6] it was 35.1%. In addition, the growth is 1.82% (active) in assay [7]; 25.9% in assay [8]; 28.4% in assay [9]; 7.23% (active) in assay [10]; 40.2% in [11]; 41.8% in [12]. Further, the growth in assay [13] was 19.9%; in [14], 46.2%; in assay [15], 26.7%; in assay [16], 13.7%; in assay [17] it was 5.73% (active); in assay [18], 18%. Also, the growth in [19] is 17.5%.
In the case of `O=C(c1ccc(Cl)cc1)C1[C@H](c2ccc(Cl)cc2)[C@@H](c2ccccc2)NC12C(=O)Nc1ccccc12` (stereo partly specified), the growth in assay [1] is 35.1%; in [2] it was 15.4%; in [3], 51.1%; in [4], 70.3%; in assay [5], 45.8%; in [6], 75.1%. Moreover, the growth in assay [7] was 52.8%; in assay [8] it was 42.4%; in assay [9], 81.2%; in assay [11], 58.6%; in assay [12], 16.6%; in [13], 43.8%. The growth is 78.8% in assay [14]; 34.5% in assay [15]; 37% in assay [16]; 74.3% in assay [17]; 53.9% in assay [18]; 21.1% in assay [19].
As for `COc1ccc(NCc2cn(-c3ccc(C(=O)O)cc3)nc2-c2cc(C(F)(F)F)cc(C(F)(F)F)c2)cc1`, the growth in [1] was 88.8%; in assay [2], 99.1%; in assay [3], 91.9%; in assay [4] it was 94.9%; in [5], 102%; in [6] it was 98.8%. The growth in [7] is 97.3%; in [8], 99.5%; in assay [9], 107%; in [10] it was 101%; in assay [11] it was 90.3%; in assay [12] it was 95.4%. For the same molecule, the growth in assay [13] is 93.1%; in [14], 110%; in assay [15] it was 102%; in [16], 81.5%; in [17], 72.1%; in assay [18], 95.9%. Besides, the growth in assay [19] was 86.4%.
Take `C[C@@H](Nc1c(C#N)cnc2ccc(-c3cnc(Cl)c(NS(C)(=O)=O)c3)cc12)c1ccccc1`: the growth was 10.2% in [1]; 11.6% in [2]; -30% (active) in assay [3]; 15.7% in [4]; 15.2% in [5]; -82.8% (active) in assay [6]. Besides, the growth in assay [7] was -12% (active); in assay [8], -24.6% (active); in assay [9], 5.72% (active); in [10] it was -29.4% (active); in assay [11], -9.44% (active); in assay [12] it was 9.48% (active). For the same molecule, the growth was 4.15% (active) in assay [13]; -17.9% (active) in [14]; 8.09% (active) in assay [15]; -18.4% (active) in [16]; -49.8% (active) in assay [17]; 2.97% (active) in assay [18]. In assay [19], the growth is -35.6% (active).
